Among the data in PubChem BioAssay (NCI) are growth values, retold here.

Each structure is given as a SMILES string. This is part of a sample that, as a whole, favours compounds with a hit. Of some 83,000 tested, about 20% had one in any assay.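 Growth was measured after 48 h exposure to one concentration of compound in 96-well plates. Values under 10 count as active.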 A number with no mark means an inactive call. Active and inactive are the calls of the source.

Some test systems named below: T-47D breast; BT-549 breast; MDA-MB-435 melanoma; SW-620 colon; MCF7 breast; HCT-116 colon; HCC-2998 colon; KM12 colon.
What all share (assay): NCI-60 one-dose screen, 48 h (100 = growth as untreated, 0 = no growth, -100 = all killed)
Settings in all cases: 10 µM unless noted

As for `N=C(N)c1ccc(-c2ccc(-c3ccc(Cl)cc3)o2)nc1`, the growth was -75.4% (active) with T-47D breast; -88% (active) with BT-549 breast; -84.5% (active) in the experiment on MDA-MB-435 melanoma; -93.4% (active) with SW-620 colon; -81.4% (active) with MCF7 breast; -84.4% (active) in the experiment with HCT-116 colon. Besides, the growth in the experiment with HCC-2998 colon is -71.9% (active); in the experiment on KM12 colon, -93.4% (active).
Take `CC[C@H](C)[C@H]1NC(=O)[C@@H](N[C@](C)(O)[C@@H](N)CC(C)C)[C@@H](C)OC(=O)[C@H](Cc2ccc(OC)cc2)N(C)C(=O)[C@@H]2CCCN2C(=O)[C@H](CC(C)C)NC(=O)[C@@H](C)C(=O)[C@H](C(C)C)OC(=O)C[C@@H]1O`: the growth is -15.4% (active) in the experiment on T-47D breast; -45.9% (active) in the experiment on BT-549 breast; -35.4% (active) in the experiment on MDA-MB-435 melanoma; 0.636% (active) with SW-620 colon; 2.76% (active) with MCF7 breast; -15.1% (active) with HCT-116 colon. For the same compound, the growth was -26.8% (active) in the experiment on HCC-2998 colon and -14.8% (active) with KM12 colon.
On to `Nc1c(C(=O)Nc2c(Cl)cccc2Cl)sc2nc3c(cc12)CCCCC3`, for which the growth in the experiment with T-47D breast was 57.7%; in the experiment on BT-549 breast, 52.6%; with MDA-MB-435 melanoma, 9.69% (active); in the experiment with SW-620 colon, 46.1%; in the experiment with MCF7 breast, 18.4%; in the experiment on HCT-116 colon, 62.3%. In addition, the values for the growth in the experiment with HCC-2998 colon and with KM12 colon were 57% and 53.6%, respectively.
For the compound `Cc1ccc(Cn2c(-c3cccs3)nc3ccccc32)cc1`, the growth in the experiment with T-47D breast is 72.5%; in the experiment on BT-549 breast, 128%; in the experiment with MDA-MB-435 melanoma it was 111%; with SW-620 colon it was 81.2%; in the experiment on MCF7 breast, 87.7%; in the experiment on HCT-116 colon, 76.5%. Besides, the growth is 94.9% in the experiment on HCC-2998 colon and 96% with KM12 colon.
With `CCSc1nnc(NC(=O)Cc2ccc(Cl)cc2)s1`, the growth in the experiment with T-47D breast is 96.2%; with BT-549 breast, 109%; in the experiment on MDA-MB-435 melanoma, 98.9%; with SW-620 colon it was 109%; in the experiment with MCF7 breast, 101%; with HCT-116 colon, 105%. Also, the growth is 84.9% in the experiment on HCC-2998 colon and 96.9% in the experiment on KM12 colon.
In the case of `NC(CC(N)C(=O)O)C(=O)O` (stereo not drawn), the growth with T-47D breast is 92.9%; in the experiment with BT-549 breast, 105%; with MDA-MB-435 melanoma, 103%; with SW-620 colon it was 104%; with MCF7 breast it was 98.7%; in the experiment with HCT-116 colon, 102%. For the same compound, the growth in the experiment with HCC-2998 colon is 99.3%; in the experiment on KM12 colon, 113%.
Turning to `COc1ccc(-c2nc3sccn3c2-c2ccnc(NCCCNS(=O)(=O)c3ccc4ccccc4c3)n2)cc1`, the growth was 32.6% in the experiment on T-47D breast; 65.3% with BT-549 breast; 50% in the experiment with MDA-MB-435 melanoma; 105% in the experiment on SW-620 colon; 52.2% with MCF7 breast; 60.2% in the experiment with HCT-116 colon. Moreover, the growth in the experiment on HCC-2998 colon is 84.1%; in the experiment with KM12 colon, 50.1%.
On to `Nc1cc2c(cc1N)-c1cc(N)c(N)cc1C2`, for which the growth in the experiment with T-47D breast is 110%; in the experiment with BT-549 breast it was 79.7%; in the experiment on MDA-MB-435 melanoma, 108%; in the experiment with SW-620 colon, 102%; in the experiment with MCF7 breast, 93.5%; in the experiment on HCT-116 colon, 104%. For the same compound, the growth in the experiment with HCC-2998 colon is 105%; in the experiment on KM12 colon, 101%.
Turning to `CCC(c1ccc(OC)cc1)C(CC)c1ccc(OCC[N+](C)(C)C)cc1` (stereo not drawn), the growth is 62.7% in the experiment with T-47D breast; 57.2% in the experiment with BT-549 breast; 59.8% with MDA-MB-435 melanoma; 70.6% in the experiment on SW-620 colon; 56.9% with MCF7 breast; 89.6% in the experiment on HCT-116 colon. Besides, the growth with HCC-2998 colon is 39.3%; with KM12 colon, 49.4%.
`CCCCCc1c(C)[nH]c(/C=c2\[nH]/c(=C3/C=c4ccccc4=N3)cc2OC)c1C`: the growth in the experiment on T-47D breast was -6.71% (active); with BT-549 breast, -35.2% (active); in the experiment with MDA-MB-435 melanoma it was -53.6% (active); in the experiment with SW-620 colon, -36.1% (active); in the experiment with MCF7 breast, -54.5% (active); in the experiment with HCT-116 colon, -97.2% (active). Also, the growth was -11.4% (active) with HCC-2998 colon and -21.7% (active) in the experiment on KM12 colon.
With `COc1cc(-n2nc(C(=O)Nc3ccc(C(=O)O)cc3)nc2-c2ccccc2)cc(OC)c1OC`, the growth in the experiment on T-47D breast was 79%; with BT-549 breast, 105%; with MDA-MB-435 melanoma it was 113%; in the experiment on SW-620 colon, 101%; in the experiment on MCF7 breast it was 93.5%; in the experiment with HCT-116 colon it was 91.7%. Besides, the growth in the experiment with HCC-2998 colon is 97.9%; with KM12 colon it was 105%.
For `COc1cc(NS(C)(=O)=O)ccc1Nc1c2ccc([N+](=O)[O-])cc2nc2c(C)cccc12`, the growth with T-47D breast is 1.78% (active); in the experiment on BT-549 breast it was 27%; in the experiment with MDA-MB-435 melanoma, 27.2%; in the experiment with SW-620 colon it was 18.8%; in the experiment on MCF7 breast, 15.6%; in the experiment on HCT-116 colon, 22.9%. The values for the growth in the experiment on HCC-2998 colon and with KM12 colon were -1.86% (active) and -29.1% (active), respectively.
Take `COc1cc(-c2n[nH]nc2-c2ccc3c(c2)OCCO3)cc(OC)c1OC`: the growth with T-47D breast was 40.5%; in the experiment with BT-549 breast, 12%; in the experiment with MDA-MB-435 melanoma, -11.4% (active); in the experiment on SW-620 colon it was 19.4%; in the experiment with MCF7 breast, 9.04% (active); with HCT-116 colon, 8.07% (active). Also, the growth was 10.1% in the experiment on HCC-2998 colon and 9.43% (active) in the experiment on KM12 colon.
Consider `COc1ccc(C2NC3=C(CCCC3)C(C#N)(C#N)C2(C#N)C#N)cc1` (stereo not drawn), for which the growth was 49.2% with T-47D breast; 92.9% in the experiment on BT-549 breast; 103% in the experiment on MDA-MB-435 melanoma; 48.2% with SW-620 colon; 49.9% in the experiment with MCF7 breast; 78.7% with HCT-116 colon. The growth in the experiment with HCC-2998 colon is 102%; in the experiment with KM12 colon, 103%.
`CC1Cc2c(N(C)C)ncnc2N(C)c2ccc(O)cc21` (stereo not drawn): the growth is 89.7% in the experiment with T-47D breast; 88.8% in the experiment on BT-549 breast; 8.93% (active) in the experiment with MDA-MB-435 melanoma; 63.5% in the experiment on SW-620 colon; 73.9% in the experiment on MCF7 breast; 79.6% with HCT-116 colon. Further, the growth in the experiment on HCC-2998 colon is 88.8%; in the experiment on KM12 colon, 59.9%.
For `CCN(CC)S(=O)(=O)c1ccc2[nH]c(=O)cc(C(=O)Nc3ccc(OC)cc3OC)c2c1`, the growth in the experiment with T-47D breast was 101%; with BT-549 breast, 136%; with MDA-MB-435 melanoma, 108%; with SW-620 colon, 108%; in the experiment on MCF7 breast, 99.6%; in the experiment with HCT-116 colon, 97.3%. Also, the growth in the experiment on HCC-2998 colon is 75.3%; in the experiment on KM12 colon it was 110%.
